Reference: PubChem BioAssay (NCI)
About 83,000 compounds went through this panel and 20% of them were active in at least one assay; those are over-represented in the sample as a whole.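 Interpretation: 100, growth as untreated; towards 0, rising growth inhibition; 0, no net growth; 0 to -100, cell death. Compounds scoring below 10 were considered active.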 Calls of active or inactive are those of the source.

What follows are molecules tested on OVCAR-4 ovarian (assay: NCI-60 one-dose screen, 48 h (100 = growth as untreated, 0 = no growth, -100 = all killed)). Conditions: 10 µM unless noted.

Structure (SMILES) | growth
COC(=O)C1=CCC(n2cnc3c(N)ncnc32)O1 (centres undefined) | 106% (inactive)
CCN(Cc1cccc(S(=O)(=O)[O-])c1)c1ccc(C(=C2C=CC(=[N+](CC)Cc3cccc(S(=O)(=O)O)c3)C=C2)c2ccccc2S(=O)(=O)O)cc1 | 93.4% (inactive)
CC(NC(=O)Oc1cccc2ccccc12)c1ccccc1 (centres undefined) | 97.4% (inactive)
OC(c1cc(-c2cccc(Cl)c2)nc2ccccc12)C1CCCCN1 (centres undefined) | -7.1% (active)
O=C(Nc1ccccc1OC(=O)c1ccccc1)c1ccccc1 | 63.5% (inactive)
Cc1ccccc1NC(=O)NC(CC(N)=O)c1ccc2c(c1)nc(-c1cccc(Oc3ccc(C(C)(C)C)cc3)c1)n2CCCN1CCCCC1C (centres undefined) | 66.5% (inactive)
O=C(C(=O)c1cc(Br)ccc1O)c1cc(Br)ccc1O | 42.2% (inactive)
Fc1ccccc1C1c2ccccc2-c2nccn21 (centres undefined) | 90% (inactive)
COc1cc(/C=C\C(C)=N\Nc2ccccc2)ccc1O | 85.6% (inactive)
COc1cc(/C=N/NC(=O)c2ccc(C(F)(F)F)nc2Nc2ccc(Cl)cc2C)ccc1O | 27.2% (inactive)
O=Cc1ccccc1C(=O)O | 92.6% (inactive)
COc1cc(NC(=O)NCc2ccco2)ccc1-c1ccc(NC(=O)NCc2ccco2)cc1OC | 60.9% (inactive)
COc1cccc(/C=N/Nc2nc3ccccc3s2)c1OC | 92.2% (inactive)
O=C(N/N=C/c1ccc(Cl)cc1Cl)c1ccccc1Nc1cccc(C(F)(F)F)c1 | 65.6% (inactive)
COc1ccc(NS(=O)(=O)N2CCCCC2)cc1 | 125% (inactive)
O=c1c2ccccc2c2nccn2c2cc(Cl)ccc12 | 81.5% (inactive)
COc1ccc(-c2ccc(O)c(C(=O)/C=C/c3cc(OC)c(OC)c(OC)c3)c2)cc1 | 79.6% (inactive)
Cn1cnc([N+](=O)[O-])c1Sc1nc(N)nc2nc[nH]c12 | 42.8% (inactive)
Cc1cc(=O)oc2cc(OCCn3c(C)nn(-c4ccc(Cl)cc4)c3=O)ccc12 | 67.1% (inactive)
O=C1C=CC(=O)N1c1ccccn1 | 100% (inactive)
CCN(CC)c1ccc(N=C2C=CC(=O)C=C2NC(C)=O)cc1 | 104% (inactive)
CC1CN(C2CCCCC2)C(=O)NC1=O (centres undefined) | 116% (inactive)
COc1ccc2cc(C3=CC(=O)CCC3)ccc2c1 | 104% (inactive)
COc1ccc(Cl)cc1Nc1nc(C(F)(F)F)ccc1C(=O)N/N=C/c1c(Cl)cccc1Cl | 39% (inactive)
